Compounds with a hit are over-represented: about 4.1% of the library has one in this group of screens.
Gli-Sufu antag: Gli-Sufu pathway antagonists, primary screen, luciferase luminescence, Sufu-KO-LIGHT cells, uHTS. AID 588413, 2011. Sufu-KO-LIGHT fibroblasts, Gli luciferase reporter luminescence. 0.74% of 340,000 active. inhibition, % at 5 µM;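 active = inhibition above about 55%, limit read from the data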;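 note: 0% = DMSO-treated cells and 100% = wells with medium but no cells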
Mdm2-MdmX inh: inhibitors of human Mdm2-MdmX association, primary screen, cell-based, luminescence, split luciferase, SaOS-2, uHTS | Protein Mdm4 (Homo sapiens) + E3 ubiquitin-protein ligase Mdm2 (Homo sapiens), … | SaOS-2 split-luciferase Mdm2/MdmX complementation | inhibition, % at 8 µM | 3% of 330,000 active;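 active = inhibition of at least 50% at 8 µM in the primary screen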
Target sequence (O15151 whole entry, looked up): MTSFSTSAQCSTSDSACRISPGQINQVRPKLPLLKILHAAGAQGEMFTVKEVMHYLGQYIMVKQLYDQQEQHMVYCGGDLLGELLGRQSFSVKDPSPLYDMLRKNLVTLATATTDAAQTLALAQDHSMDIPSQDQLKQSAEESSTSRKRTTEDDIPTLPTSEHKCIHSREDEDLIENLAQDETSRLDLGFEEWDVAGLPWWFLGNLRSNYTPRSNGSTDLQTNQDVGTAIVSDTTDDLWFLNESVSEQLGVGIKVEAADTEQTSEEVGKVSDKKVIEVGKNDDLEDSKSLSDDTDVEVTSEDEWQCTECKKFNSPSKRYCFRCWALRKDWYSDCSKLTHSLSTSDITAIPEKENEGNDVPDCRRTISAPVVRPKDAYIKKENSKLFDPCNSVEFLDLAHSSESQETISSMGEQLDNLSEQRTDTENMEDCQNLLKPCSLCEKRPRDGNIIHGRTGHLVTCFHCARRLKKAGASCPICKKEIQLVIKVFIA
Target sequence (Q00987 whole entry, looked up): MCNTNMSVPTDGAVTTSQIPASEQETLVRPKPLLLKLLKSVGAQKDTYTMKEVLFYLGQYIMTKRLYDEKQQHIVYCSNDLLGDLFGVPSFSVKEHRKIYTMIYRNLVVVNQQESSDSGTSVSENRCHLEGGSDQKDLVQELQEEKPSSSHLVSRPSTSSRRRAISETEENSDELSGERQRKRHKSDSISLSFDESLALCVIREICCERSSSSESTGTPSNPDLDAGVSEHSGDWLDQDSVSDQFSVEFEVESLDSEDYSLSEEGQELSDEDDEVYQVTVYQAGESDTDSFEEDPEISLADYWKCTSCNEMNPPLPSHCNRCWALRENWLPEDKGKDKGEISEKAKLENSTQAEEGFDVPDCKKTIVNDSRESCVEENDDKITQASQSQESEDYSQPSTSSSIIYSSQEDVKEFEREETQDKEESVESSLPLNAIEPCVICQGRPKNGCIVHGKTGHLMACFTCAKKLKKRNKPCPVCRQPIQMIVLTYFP
Jurkat NFkB inh: inhibitors of induced NF-kB luciferase reporter, primary screen, TCR NF-kB activation inhibitor project, cell-based, luminescence, uHTS; Jurkat, PMA/ionomycin-induced NF-kB luciferase reporter; inhibition, % at 4 µM; 0.53% of 330,000 active; in the data active = inhibition above about 50%
aSyn 5UTR inh: MLPCN primary screen, SNCA 5' untranslated region. 0.82% of 300,000 active. alpha-synuclein 5'UTR reporter, inhibitor activity. inhibition, % (tested at 7.5 µM); in the data active = inhibition above about 60%; inconclusive = no clear call, values can overlap the other calls;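 note: H4 neuroglioblastoma cells stably carrying SNCA 5'UTR luciferase fusion; 0% = DMSO wells and 100% = positive control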
KLF5 inh: KLF5 expression inhibitors, primary screen, DLD-1 cells, luminescence. DLD-1 KLF5 promoter-luciferase reporter. inhibition, % at 5 µM. 0.23% of 290,000 active. AID 1700, 2009;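 active = inhibition above a per-plate limit of that plate's mean compound inhibition plus 3 SD, cut at about 60% in these data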;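 note: 0% = DMSO wells and 100% = LY294002 at 200 µM; higher means less KLF5 promoter-driven luciferase light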
697 NFkB inh: inhibitors of PMA/ionomycin-induced NF-kB reporter, 697 cells, primary screen, B-cell NF-kB inhibitor project, cell-based, luminescence, uHTS. 697 B-cell NF-kB luciferase reporter, 16 h. inhibition, % at 4 µM. 0.33% of 330,000 active. AID 435022, 2010; in the data active = inhibition above about 35%
Jurkat NFkB conf: PMA/ionomycin-induced NF-kB reporter inhibitors, Jurkat retest, confirmation, T-cell NF-kB inhibitor project, cell-based, luminescence, single concentration. shares compounds with Jurkat NFkB inh. Jurkat NF-kB luciferase, 16 h. inhibition, % at 4 µM. 27% of 2,700 active. AID 435020, 2010;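 active = inhibition reaching about 45% at 4 µM in either replicate, limit read from the data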;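 note: plate controls were PMA/ionomycin stimulated DMSO wells for no effect and unstimulated DMSO wells for full effect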
697 NFkB conf: PMA/ionomycin-induced NF-kB reporter inhibitors, 697 retest, confirmation, B-cell NF-kB inhibitor project, cell-based, luminescence, single concentration. shares compounds with 697 NFkB inh. 697 B-cell NF-kB luciferase, 16 h. inhibition, % at 4 µM. 35% of 2,000 active; in the data active = inhibition mostly above about 28%, no sharp cut-off; inactive = mostly below about 22%
* = called active by the depositor; i = inactive; u = inconclusive; x = no result shown.

SMILES | Gli-Sufu antag | Mdm2-MdmX inh | Jurkat NFkB inh | aSyn 5UTR inh | KLF5 inh | 697 NFkB inh | Jurkat NFkB conf | 697 NFkB conf
COc1ccc(N2CC(O)=C(c3nc4ccccc4s3)C2=N)cc1 | 7 | 8 | -34 | 6 | -24 | -114 | x | x
CC(C)Cc1nc2oc3c(NCCCN4CCOCC4)ncnc3c2c2c1CCC2 | 9 | 32 | -32 | 13 | -27 | -53 | x | x
Fc1ccc(NC(=S)N2CCCN(c3ccc(C(F)(F)F)cn3)CC2)c(F)c1 | 14 | 19 | 66* | 10 | -8 | 54* | 19 | 8
O=C(Nc1ccc(N2CCN(C(=O)c3ccc(Cl)cc3)CC2)cc1)c1ccc2c(c1)OCCO2 | 36 | -5 | 58* | 18 | -34 | 39* | 57* | -40
O=C(Nc1ccc(Nc2ccccc2)cc1)Nc1ccccc1Cl | -46 | -83 | -55 | -227 | -98 | -82 | x | x
CCOC(=O)c1cnc2c(-c3ccccc3)cnn2c1N | -136 | -95 | -163 | -54 | -132 | -232 | -128 | x
COc1ccc(S(=O)(=O)N(C)C)cc1NC(=O)COC(=O)Cn1cnc2ccccc2c1=O | x | 13 | -11 | x | x | 17 | x | x
CCCCCn1c(=O)[nH]c2cc(C(=O)N3CCN(Cc4ccc5c(c4)OCO5)CC3)ccc2c1=O | 57* | 40 | 64* | 0 | -57 | 105* | 77* | 85*
Cc1oc(-c2ccc(Cl)cc2)nc1CN1CCCC(C(=O)NCCCN2CCCC2=O)C1 (stereo not given) | 1 | 25 | 3 | x | 20 | -4 | x | x
Cc1cccc(OCCC(=O)Nc2ccc(Cl)cc2F)c1 | -1 | 27 | 10 | 3 | -35 | 12 | x | x
Cc1sc2ncnc(N3CCN(S(=O)(=O)c4ccc(Br)cc4)CC3)c2c1C | 50 | 14 | 17 | -2 | -18 | -39 | x | x
COC(=O)c1ccc(NC(C)C(=O)OC)c([N+](=O)[O-])c1 (stereo not given) | -4 | 2 | 6 | -12 | -11 | -21 | x | x
Cc1ccn(-c2ccc(NC(=O)c3cccs3)cc2)n1 | -68 | -133 | -156 | -63 | -99 | -44 | -88 | x
c1ccc2c(c1)CCN(c1nc3cc4c(cc3s1)OCO4)C2 | -72 | -235 | -190 | -122 | -148 | -304 | -132 | -263
O=C(Nc1nc2ccc(F)cc2s1)c1cccs1 | -71 | -189 | -192 | -223 | -169 | -238 | -118 | x
c1ccc2sc(Sc3ncnc4sccc34)nc2c1 | 40 | 44 | 98* | -8 | -17 | 63* | 53* | 60*
COc1ccc(Cc2nnc(SC(C)C(=O)Nc3ccc(F)cc3Cl)o2)cc1 (stereo not given) | -5 | 4 | 16 | 5 | x | 12 | x | x
COc1ccc(-n2c(-c3ccc(Br)cc3)n[nH]c2=S)cc1 | -14 | 27 | -9 | 22 | -3 | 8 | x | x
COc1cccc(N2CCN(C(=O)c3ccc4ccccc4c3)CC2)c1 | -4 | 20 | -24 | x | x | -19 | x | x
COc1ccc(-c2noc(COC(=O)c3ccco3)n2)cc1OC | 0 | -13 | -14 | x | x | 6 | x | x
CC(C)(C)C1CCC(N2CCN(c3ccccc3)CC2)CC1 (stereo not given) | 10 | 14 | -11 | -22 | -24 | -13 | x | x
CC(=O)c1sc(NC(=O)C2CCN(c3ncnc4sc(C)c(C)c34)CC2)nc1-c1ccccc1 | -7 | 10 | 10 | 1 | x | 11 | x | x
CCN(CC)S(=O)(=O)c1ccc(-c2nnco2)cc1 | 0 | 10 | -14 | -5 | -12 | -16 | x | x
O=C(C1CCCN(C2CC(=O)N(c3ccc(Cl)cc3)C2=O)C1)N1CCCC1 (stereo not given) | 1 | 21 | 7 | -7 | -20 | 16 | x | x
O=C(Nc1ccc(S(=O)(=O)Nc2ncccn2)cc1)c1ccc2ncsc2c1 | -3 | -31 | 17 | -11 | -15 | 13 | x | x
SMILES | Gli-Sufu antag | Mdm2-MdmX inh | Jurkat NFkB inh | aSyn 5UTR inh | KLF5 inh | 697 NFkB inh | Jurkat NFkB conf | 697 NFkB conf
Cc1ccnc(NC(=S)NC(=O)/C=C/c2ccc(Cl)cc2)c1 | -16 | 8 | -8 | -43 | -7 | -10 | x | x
c1ccc(C2CCC(N3CCNCC3)CC2)cc1 (stereo not given) | 1 | -14 | -9 | -6 | 3 | -5 | x | x
COc1ccc2c(C)cc(=O)oc2c1 | -8 | x | x | x | x | x | x | x
O=c1c2ccccc2cnn1Cc1ccc(Cl)c(Cl)c1 | -13 | 16 | -7 | -7 | -12 | -1 | x | x
Cc1ccc(NC(=O)COc2ccc(N(C)C(=O)C(C)(C)C)cc2)cc1S(=O)(=O)N1CCCCC1 | 68* | 43 | 54* | x | x | 51* | 78* | 77*
O=C(Nc1nccs1)c1sc2ccccc2c1Cl | 12 | -98 | -115 | u | -57 | -352 | x | -326
O=C(NC(C(=O)N/N=C/c1cccnc1)c1n[nH]c(=O)c2ccccc12)c1ccccc1 (stereo not given) | 3 | 17 | -6 | 6 | 5 | 7 | x | x
CCc1cc2c(Sc3nc4ccccc4s3)ncnc2s1 | 11 | 28 | 100* | u | -14 | 83* | 96* | 64*
COc1ccc(CCNC(=O)c2nnn(-c3ccccc3OC)c2N)cc1OC | -12 | 21 | -3 | -11 | -7 | 1 | x | x
CC(C)CSc1nnc2c(n1)[nH]c1ccccc12 | -86 | -13 | -128 | -13 | -168 | -311 | x | -197
Cc1ccc(-c2nnc(CN3CCCCC3C)o2)cc1 (stereo not given) | -16 | 15 | -3 | -8 | -14 | -14 | x | x
CCCc1cc(C(=O)Nc2ccc(CC)cc2)no1 | -8 | -94 | -177 | -169 | -116 | -136 | -91 | x
CSc1ccccc1-c1nnc(-c2ccccc2)o1 | -71 | -104 | -159 | -61 | -7 | -173 | -85 | x
O=C(Cn1c2ccccc2c(=O)c2ccccc21)Nc1cccc(F)c1 | -8 | 15 | 7 | 6 | 11 | 3 | x | x
NS(=O)(=O)c1ccc(CCNC(=O)c2cc(-c3ccc(Br)cc3)nc3ccccc23)cc1 | 2 | 40 | -17 | -32 | -20 | -5 | x | x
Nc1ccc(S(=O)(=O)N2CCC(Cc3ccccc3)CC2)cc1 | -3 | -6 | 15 | 6 | -14 | 19 | x | x
CC(C)c1onc(C(=O)N2CCN(c3ccccc3)CC2)c1[N+](=O)[O-] | 10 | 21 | 6 | -43 | -22 | 17 | x | x
NNC(=O)c1cc(-c2cccs2)nc2ccccc12 | 13 | -10 | 3 | -2 | 26 | -3 | x | x

Screening data (PubChem BioAssay)
